We go through 40 compounds from PubChem BioAssay (Tox21).

SMILES strings stand for the structures. Where “and” joins values, the source holds several entries; their conditions need not be identical. Equal values may be shown once. Inconclusive results are not listed. A call without a number means that no potency is given here. Where a structure was tested more than once in an assay, its records may differ in their call. Calls of active or inactive are those of the source. The call rests on the fitted dose curve.
Potency means the concentration at half of the fitted maximal effect.

The assay is described as follows: qHTS assay to identify small molecule antagonists of the sonic hedgehog signaling (Shh) pathway (AID 1259369). Further: nearly all actives have a fitted effect of over 45% in size. The conditions noted are these: NIH/3T3 Gli1-Luc reporter, Shh antagonist, luminescence 24 h; series mostly up to 92.4 µM; activity change, negative = inhibition: at the top concentration. The source says:
U.S. Tox21 Program National Center for Advancing Translational Sciences [NCATS] NIH Chemical Genomics Center [NCGC] U.S. Environmental Protection Agency [EPA] National Institutes of Environmental Health Sciences [NIEHS] National Toxicology Program [NTP] U.S. Food and Drug Administration [FDA] Tox21 Assay Overview: The sonic hedgehog (Shh) pathway is essential for normal embryonic development. Dysregulation of the Shh pathway can cause severe developmental defects in organs. Therefore chemicals that interfere with the pathway are potential developmental toxicants. A cell line designated 3T3Gli1-Luc (DMB/OARSA/CFSAN/FDA, Laurel, MD), a NIH/3T3 derived clone containing stably integrated Gli1-Luc reporter is used to detect chemical interference of the Shh pathway, by changes in the expression of the firefly Luc gene under the control of the Gli1 transcriptional response element. This cell line was used to screen Tox21 libraries for identifying and prioritizing the potential developmental toxicants that interfere Shh pathway. Conditioned medium-stimulated mode was used to screen for chemicals inhibiting Shh signaling.
Tox21 Assay Protocol Summary: 3T3 Gli1-Luc cells were dispensed at 2,000 per well in 5uL of culture medium into white solid bottom 1536-well plates (Greiner Bio-One, Monroe, NC) using a Multidrop Combi (Thermo Scientific, Waltham, MA) dispenser. The assay plates were incubated at 37 C and 5% CO2 for 4hr, and then 23nL of compounds dissolved in DMSO and positive control were transferred using a Pintool station (Wako, San Diego, CA). The compound transfer was followed by the addition of 1ul conditioned medium or assay buffer using two separate tips of Flying Reagent Dispenser (FRD, Aurora Discovery, San Diego, CA). The assay plates were incubated at 37C and 5% CO2 for 24hr. For luciferase read, 4uL of Amplite Luciferase reporter gene assay reagent (AAT Bioquest, Inc. Sunnyvale, CA) was added to each well of the assay plates using FRD and incubated at room temperature for 30min. The luminescence signal was measured using a ViewLux plate reader (Perkin Elmer, Shelton, CT).
On the technique in general: Quantitative high-throughput screening tests each substance at several concentrations.
Consider `C=C(C)OC(C)=O`, for which the Potency entry was “inactive”.
On the same count and under the same terms, for `CC(=O)CCC(C)C` the value was “inactive”.
The same measure, in the same setting: the entry for `C=CCOC(=O)CC(C)C` is “inactive”; for `CC(C)=CCC/C(C)=C/CO` it is “inactive”.
For `C[C@]12C=CC(=O)C=C1CC[C@@H]1[C@@H]2C(=O)C[C@@]2(C)[C@H]1CC[C@]2(O)C(=O)CO`, the “activity change, negative = inhibition” value was -35.2% (inactive).
As to `COc1cc(C=O)ccc1O`, the Potency result is “inactive”.
`c1ccc2[nH]c(-c3cscn3)nc2c1`: the Potency entry is “inactive”.
In the case of `Nc1cccc(N)c1`, the Potency entry was “inactive”.
For `CCOCCO`, the Potency result is “inactive”.
On to `CC(O)COc1ccccc1` (stereo not given), for which the Potency result is “inactive”.
On the same count and under the same terms, for `COCC(C)N` (stereo not given) the value was “inactive”; for `CC(C)(C)NCC(O)c1ccc(O)c(CO)c1` (stereo not given), “inactive”.
Take `O=C1OC(c2ccc(O)cc2)(c2ccc(O)cc2)c2ccccc21`: the Potency is 3.83 µM (active) and 38.6 µM (active) and inactive.
Still for that read-out and setting: for `CC1=NN(c2ccccc2)C(=O)C1` the value was “inactive”; for `COc1ccc(C(=O)c2ccccc2)c(O)c1`, “inactive”.
In the case of `CCN1CCCC1=O`, the “activity change, negative = inhibition” value is 1.56% (inactive).
With `Oc1cccc(O)c1`, the Potency result is “inactive”.
On to `COC(=O)c1ccc(O)cc1`, for which the Potency entry was “inactive”.
Take `O=C(O)Cc1cccc2ccccc12`: the Potency entry is “inactive”.
On to `COc1ccccc1O`, for which the Potency entry was “inactive”.
Same read-out and setting: the figure for `CC(=O)OC/C=C(C)/C=C/C=C(C)/C=C/C1=C(C)CCCC1(C)C` is 24.3 µM (active); for `COc1ccccc1NC(=O)CC(C)=O` it is “inactive”; for `CCN(CC)CCOC(=O)c1ccc(N)cc1` it is “inactive”.
On the same count and under the same terms, for `C#C[C@]1(O)CC[C@H]2[C@@H]3CCc4cc(O)ccc4[C@H]3CC[C@@]21C` the value was 1.71 µM (active) and 9.69 µM (active).
With `N[C@@H](Cc1c[nH]c2ccc(O)cc12)C(=O)O`, the “activity change, negative = inhibition” value is -21% [at 42.5 µM] (inactive).
`NC(=O)N/N=C/c1ccc([N+](=O)[O-])o1`: the Potency entry is “inactive and 10.9 µM (active) and 29.8 µM (active)”.
As to `C/C=C/c1ccc(O)c(OC)c1`, the Potency entry was “inactive”.
As to `COC(=O)c1ccc(C=O)cc1`, the Potency entry is “inactive”.
As for `CCc1cc(C(N)=S)ccn1`, the Potency entry is “inactive”.
For the compound `CCn1cc(C(=O)O)c(=O)c2ccc(C)nc21`, the Potency result was “inactive”.
On to `O=C1CCCCCN1`, for which the Potency is 1.54 µM (active) and inactive.
Still for that read-out and setting: the entry for `NC(=O)NO` is “inactive”.
For the compound `CCCCOCCOCCSC#N`, the “activity change, negative = inhibition” value is 2.81% (inactive).
For the compound `Cc1cccc(Nc2cc(Cl)nc(SCC(=O)O)n2)c1C`, the Potency entry is “inactive”.
Consider `O=c1cc[nH]c(=O)[nH]1`, for which the “activity change, negative = inhibition” value is 10.7% [at 42.5 µM] (inactive).
In the case of `C=C(C)C(N)=O`, the Potency entry was “inactive”.
Still for that read-out and setting: the entry for `O=C(OCc1ccccc1)c1ccccc1` is “inactive”; for `CC1(C)O[C@@H]2[C@@H](CO[C@@]3(COS(N)(=O)=O)OC(C)(C)O[C@@H]23)O1` it is “inactive”.
Same read-out and setting: the figure for `COC1=CC(=O)C[C@@H](C)[C@]12Oc1c(Cl)c(OC)cc(OC)c1C2=O` is 4.29 µM (active) and 13.7 µM (active).
As for `CC(C)Cc1ccc(C(C)C(=O)O)cc1` (stereo not given), the Potency entry was “inactive”.
